Counter-ions that a name gives are not always drawn.
tested on: Danio rerio larvae (5 dpf); test: 1-h baseline activity (% time moving, periods 1-6) minus DMSO control (percentage points); higher = more locomotor activity than DMSO larvae; details: 10 µM; exposure time: 3 h pre-incubation + 3 h imaging
Procedure: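 Wild-type 5 dpf zebrafish larvae (n=48 per drug, 96-well plates, 28.5 °C) were exposed to Tocris FDA-approved library compounds at 10 µM (0.1% DMSO) for 3 h before and 3 h during imaging. Images were taken every 6 s during visual (moving coloured lines) and acoustic stimuli, and larvae were tracked with the DeepLabCut-based Z-LaP Tracker. Each behavioural measure is the treated-group mean minus the DMSO vehicle control mean (n=844), in percentage points. This mapping covers compounds with 4-character plate codes.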

For O=c1[nH]c(=O)n([C@H]2C[C@H](O)[C@@H](CO)O2)cc1C(F)(F)F [Trifluorothymidine], which 1-h baseline activity is on record?
Its 1-h baseline activity is 0.518.

With CCN(CC)CCNC(=O)c1c(C)[nH]c(/C=C2\C(=O)Nc3ccc(F)cc32)c1C [Sunitinib malate] as the compound, how does the 1-h baseline activity read?
The 1-h baseline activity was -14.

CCCCNc1cc(C(=O)O)cc(S(N)(=O)=O)c1Oc1ccccc1 [Bumetanide] was tested. Which 1-h baseline activity did it give?
Its 1-h baseline activity is 3.

O=C(O[C@@H]1C[C@@H]2C[C@H]3C[C@H](C1)N2CC3=O)c1c[nH]c2ccccc12 [Dolasetron mesylate] was tested. Which 1-h baseline activity did it give?
The 1-h baseline activity was -3.58.

With Cc1ccc(-c2cc(C(F)(F)F)nn2-c2ccc(S(N)(=O)=O)cc2)cc1 [Celecoxib] as the compound, how does the 1-h baseline activity read?
Its 1-h baseline activity is -5.62.

Cc1ccc(NC(=O)c2ccc(CN3CCN(C)CC3)cc2)cc1Nc1nccc(-c2cccnc2)n1 [Imatinib mesylate] was tested. Which 1-h baseline activity did it give?
Its 1-h baseline activity is -13.5.

Which 1-h baseline activity does the source give for NS(=O)(=O)c1cc(C(=O)O)c(NCc2ccco2)cc1Cl [Furosemide] here?
The 1-h baseline activity was 5.77.

For Brc1c(NC2=NCCN2)ccc2nccnc12, which 1-h baseline activity is on record?
Its 1-h baseline activity is -17.8.

Which 1-h baseline activity does the source give for CCOC(=O)C1=C(C)NC(C)=C(C(=O)OC)C1c1cccc(Cl)c1Cl (stereo not given) [Felodipine] here?
The 1-h baseline activity was -15.3.

With CCC(=O)O[C@]1(C(=O)SCF)[C@H](C)C[C@H]2[C@@H]3C[C@H](F)C4=CC(=O)C=C[C@]4(C)[C@@]3(F)[C@@H](O)C[C@@]21C [Fluticasone propionate] as the compound, how does the 1-h baseline activity read?
Its 1-h baseline activity is 6.52.

How did the 1-h baseline activity turn out when COc1cc2ncnc(Nc3ccc(F)c(Cl)c3)c2cc1OCCCN1CCOCC1 [Iressa] was run?
The 1-h baseline activity was -6.95.

Which 1-h baseline activity does the source give for CCC(C)(C)C(=O)O[C@H]1C[C@@H](C)C=C2C=C[C@H](C)[C@H](CC[C@@H]3C[C@@H](O)CC(=O)O3)[C@H]21 [Simvastatin] here?
The 1-h baseline activity was 6.15.

Nc1nc(F)nc2c1ncn2[C@@H]1O[C@H](CO)[C@@H](O)[C@@H]1O [Fludarabine] was tested. Which 1-h baseline activity did it give?
The 1-h baseline activity was 4.33.

With Cc1c(-c2ccc(O)cc2)n(Cc2ccc(OCCN3CCCCCC3)cc2)c2ccc(O)cc12 [Bazedoxifene acetate] as the compound, how does the 1-h baseline activity read?
The 1-h baseline activity was -14.5.

How did the 1-h baseline activity turn out when NS(=O)(=O)Cc1noc2ccccc12 [Zonisamide] was run?
The 1-h baseline activity was 2.49.

With CC(C)C(=O)OCC(=O)[C@@]12O[C@H](C3CCCCC3)O[C@@H]1C[C@H]1[C@@H]3CCC4=CC(=O)C=C[C@]4(C)[C@H]3[C@@H](O)C[C@@]12C [Ciclesonide] as the compound, how does the 1-h baseline activity read?
The 1-h baseline activity was -10.2.

Which 1-h baseline activity does the source give for Cc1nc(-c2ccc(OCC(C)C)c(C#N)c2)sc1C(=O)O [Febuxostat] here?
The 1-h baseline activity was -2.75.

C[C@]12CCC(=O)C=C1CC[C@@H]1[C@@H]2[C@@H](O)C[C@@]2(C)[C@H]1CC[C@]2(O)C(=O)CO [Hydrocortisone] was tested. Which 1-h baseline activity did it give?
The 1-h baseline activity was 1.95.

With COC(c1ccccc1)(c1ccccc1)[C@H](Oc1nc(C)cc(C)n1)C(=O)O [Ambrisentan] as the compound, how does the 1-h baseline activity read?
The 1-h baseline activity was 0.292.

With N#Cc1ccc(C(c2ccc(C#N)cc2)n2cncn2)cc1 [Letrozole] as the compound, how does the 1-h baseline activity read?
The 1-h baseline activity was -4.77.

For CC(C)N(CCCCOCC(=O)NS(C)(=O)=O)c1cnc(-c2ccccc2)c(-c2ccccc2)n1 [Selexipag], which 1-h baseline activity is on record?
Its 1-h baseline activity is 1.65.

Cc1ccsc1C(=CCCN1CCC[C@@H](C(=O)O)C1)c1sccc1C [Tiagabine hydrochloride] was tested. Which 1-h baseline activity did it give?
Its 1-h baseline activity is 7.89.

Which 1-h baseline activity does the source give for Cc1ccc(N(CC2=NCCN2)c2cccc(O)c2)cc1 [Phentolamine Mesylate] here?
The 1-h baseline activity was 7.71.

Which 1-h baseline activity does the source give for COCCCOc1cc(C[C@@H](C[C@H](N)[C@@H](O)C[C@H](C(=O)NCC(C)(C)C(N)=O)C(C)C)C(C)C)ccc1OC [Aliskiren hemifumarate] here?
The 1-h baseline activity was -5.54.

With C[C@H]1C[C@@H]2[C@H]([C@@H](O)C[C@@]3(C)[C@H]2CC[C@]3(O)C(=O)CO)[C@@]2(C)C=CC(=O)C=C12 [Methylprednisolone] as the compound, how does the 1-h baseline activity read?
Its 1-h baseline activity is -0.716.

Which 1-h baseline activity does the source give for CC(C)CN(C[C@@H](O)[C@H](Cc1ccccc1)NC(=O)O[C@H]1CO[C@H]2OCC[C@H]21)S(=O)(=O)c1ccc(N)cc1 [Darunavir] here?
The 1-h baseline activity was 10.3.

COC(=O)C1=C(C)NC(C)=C(C(=O)OC(C)C)C1c1cccc2nonc12 (stereo not given) [Isradipine] was tested. Which 1-h baseline activity did it give?
The 1-h baseline activity was -3.08.

CCOc1nc2cccc(C(=O)O)c2n1Cc1ccc(-c2ccccc2-c2nnn[nH]2)cc1 [Candesartan] was tested. Which 1-h baseline activity did it give?
The 1-h baseline activity was 2.98.

With COc1cc(Nc2c(C#N)cnc3cc(OCCCN4CCN(C)CC4)c(OC)cc23)c(Cl)cc1Cl [Bosutinib] as the compound, how does the 1-h baseline activity read?
The 1-h baseline activity was -17.1.

With Nc1nc2[nH]cc(CCc3ccc(C(=O)N[C@@H](CCC(=O)O)C(=O)O)cc3)c2c(=O)[nH]1 [Pemetrexed] as the compound, how does the 1-h baseline activity read?
Its 1-h baseline activity is -1.52.

How did the 1-h baseline activity turn out when CCCCc1nc(Cl)c(CO)n1Cc1ccc(-c2ccccc2-c2nnn[nH]2)cc1 [Losartan potassium] was run?
The 1-h baseline activity was 10.3.

With CN(CCOc1ccc(NS(C)(=O)=O)cc1)CCc1ccc(NS(C)(=O)=O)cc1 [Dofetilide] as the compound, how does the 1-h baseline activity read?
Its 1-h baseline activity is -0.169.

Which 1-h baseline activity does the source give for CCOc1nc2cccc(C(=O)O)c2n1Cc1ccc(-c2ccccc2-c2noc(=O)[nH]2)cc1 [Azilsartan] here?
The 1-h baseline activity was 1.25.

For CC(=O)O[C@H]1C(=O)[C@@]2(C)[C@H]([C@H](OC(=O)c3ccccc3)[C@]3(O)C[C@H](OC(=O)[C@H](O)[C@@H](NC(=O)c4ccccc4)c4ccccc4)C(C)=C1C3(C)C)[C@]1(OC(C)=O)CO[C@@H]1C[C@@H]2O [Taxol], which 1-h baseline activity is on record?
The 1-h baseline activity was 1.47.

Which 1-h baseline activity does the source give for COc1ccc([C@@H]2Sc3ccccc3N(CCN(C)C)C(=O)[C@@H]2OC(C)=O)cc1 [Diltiazem hydrochloride] here?
The 1-h baseline activity was -4.8.

Which 1-h baseline activity does the source give for CCc1ccc(CCOc2ccc(CC3SC(=O)NC3=O)cc2)nc1 (stereo not given) [Pioglitazone hydrochloride] here?
The 1-h baseline activity was -7.48.

CCOC(=O)c1ncn2c1CN(C)C(=O)c1cc(F)ccc1-2 [Flumazenil] was tested. Which 1-h baseline activity did it give?
The 1-h baseline activity was 1.03.

With CC1CNc2c(cccc2S(=O)(=O)N[C@@H](CCCNC(=N)N)C(=O)N2CC[C@@H](C)C[C@@H]2C(=O)O)C1 (stereo not given in full) [Argatroban] as the compound, how does the 1-h baseline activity read?
Its 1-h baseline activity is 3.52.

Nc1nc2c(ncn2COCCO)c(=O)[nH]1 [Acyclovir] was tested. Which 1-h baseline activity did it give?
Its 1-h baseline activity is -2.63.

For Nc1nc(NC2CC2)c2ncn([C@H]3C=C[C@@H](CO)C3)c2n1 [Abacavir hemisulfate], which 1-h baseline activity is on record?
Its 1-h baseline activity is 6.96.

From the supplement of paper PMC9950053
